# From the supplement of paper PMC10681739
# Columns and labels:
# [1] = target: T1, ETS1 (UniProt P14921); assay: ETS1 binding intensity (PBM fluorescence), ETS1 alone (arbitrary fluorescence units); higher = stronger binding; conditions: ETS1 concentration 1 nM; RUNX1 concentration 0 nM
# T1 sequence: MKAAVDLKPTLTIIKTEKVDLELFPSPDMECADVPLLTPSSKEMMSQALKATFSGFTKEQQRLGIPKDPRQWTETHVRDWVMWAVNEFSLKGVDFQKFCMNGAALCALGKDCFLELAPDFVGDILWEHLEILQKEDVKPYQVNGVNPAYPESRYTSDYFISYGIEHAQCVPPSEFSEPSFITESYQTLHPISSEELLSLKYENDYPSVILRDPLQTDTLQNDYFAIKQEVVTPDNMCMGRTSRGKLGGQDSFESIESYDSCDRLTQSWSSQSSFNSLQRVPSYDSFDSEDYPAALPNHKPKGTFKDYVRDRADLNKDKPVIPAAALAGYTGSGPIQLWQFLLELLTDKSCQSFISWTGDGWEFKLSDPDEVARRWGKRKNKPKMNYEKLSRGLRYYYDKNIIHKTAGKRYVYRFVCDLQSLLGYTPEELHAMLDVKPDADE
# [2] = target: RUNX1 (UniProt Q01196); assay: RUNX1 binding intensity (PBM fluorescence), RUNX1 alone (arbitrary fluorescence units); higher = stronger binding; conditions: RUNX1 concentration 2 nM; ETS1 concentration 0 nM
# Method: (§1)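 Cooperative gcPBM on 36-bp genomic probes with neighbouring ETS1 and RUNX1 sites. Recombinant human RUNX1 (2 nM) was incubated alone or with ETS1 (25 nM) and detected with anti-RUNX1 antibody plus Alexa488 secondary. Values are medians over 4 replicate spots; the RUNX1+ETS1 data were normalised to the RUNX1-only data. The probes sit in constant array flanks that are not printed.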
# [3] = target: RUNX1 (UniProt Q01196); assay: RUNX1 binding intensity (PBM fluorescence) in presence of ETS1, normalised to RUNX1-only experiment (arbitrary fluorescence units); higher = stronger binding; conditions: RUNX1 concentration 2 nM; ETS1 concentration 25 nM
# Method: as §1
# [4] = target: T1, ETS1; assay: ETS1 binding intensity (PBM fluorescence) in presence of RUNX1, normalised to ETS1-only experiment (arbitrary fluorescence units); higher = stronger binding; conditions: ETS1 concentration 1 nM; RUNX1 concentration 25 nM
# 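Throughout, for RUNX1 binding intensity (PBM fluorescence) in presence of ETS1, normalised to RUNX1-only experiment: Full-length recombinant human ETS1 or RUNX1 bound to double-stranded 36-bp genomic probes on microarrays, detected by protein-specific primary antibody and Alexa488 secondary, spot fluorescence as median of four replicate spots.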
# 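Throughout, for RUNX1 binding intensity (PBM fluorescence), RUNX1 alone: Full-length recombinant human RUNX1 bound to double-stranded 36-bp genomic probes on a high-density microarray, scored as Alexa488 fluorescence per spot via anti-RUNX1 antibody, median of four replicate spots.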
# Chain of RUNX1 (Q01196 whole entry): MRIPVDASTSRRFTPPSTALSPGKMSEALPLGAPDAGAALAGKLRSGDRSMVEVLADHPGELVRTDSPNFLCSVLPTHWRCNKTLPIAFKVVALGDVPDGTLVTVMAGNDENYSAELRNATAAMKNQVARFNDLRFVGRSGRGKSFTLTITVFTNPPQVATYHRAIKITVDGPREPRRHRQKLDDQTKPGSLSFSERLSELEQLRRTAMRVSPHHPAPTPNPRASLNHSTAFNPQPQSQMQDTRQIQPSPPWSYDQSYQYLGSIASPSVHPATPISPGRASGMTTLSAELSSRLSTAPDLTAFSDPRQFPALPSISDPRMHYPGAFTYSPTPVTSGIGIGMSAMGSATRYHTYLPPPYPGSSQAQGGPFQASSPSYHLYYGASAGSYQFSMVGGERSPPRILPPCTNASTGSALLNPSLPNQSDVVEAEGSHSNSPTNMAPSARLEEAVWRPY
Sequence,ETS1 binding intensity [1],RUNX1 binding intensity [2],RUNX1 binding intensity [3],ETS1 binding intensity [4]
AGGGGAGGAACCAGGAAGTTGTGGTAAACTGTAGCA,2490,982,2360,–
TCTGTCGCACATCCGGTGTGAGCTGCGGGGCGGTGG,7930,753,1640,10600
GGGCCCACATCCGGCGCGCGCAACCGCAGCCTACTG,1120,2530,13100,–
CAGGCTCGCCACAGGGGAAGTGGTTAGGGCGGGTCC,684,775,890,–
ATAGACTCAGGAAGTGATTGTGGTAAGATTCTATAT,1460,829,1440,–
AGGTCGCCCTCCGGATGCGGTCCCCACACCGCCTGC,1870,857,1490,–
TGCACGGTAAGCAGGAAGCTGCGGCCGAGCTGAGTC,2020,687,1030,–
AGGACGGGCGGAAGTGGCTGCGGTGGATGGTGGGAG,4180,797,3180,–
AAGAAAAAGGGAGGATGTGGTTTAGCAAAAGCACTG,1420,920,2230,–
CACCTCGGGGGTTTCCGGTCCGTGGTTAGCTCCTTC,2600,1030,2930,–
CACCCCCCCAGTGCAGGAAGTGGTTTTCGAGGGCAG,4490,908,1790,–
GGGACAGACTCTCCAGGATGTGGTTGGATTTTGGGC,1520,754,1040,–
CTCTGCCCGCTTCCGCTGGCGGTACCTCAGAGCCGC,919,904,4710,–
